Laboratory results from PubChem BioAssay AID1920062 (Sanford-Burnham Center for Chemical Genomics, 2024).
The whole screen tested about 370,000 compounds, of which about 400 (0.11%) were called active. The full list was thinned out, with actives kept by preference. A number with no mark means an inactive call.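 How the source made its calls: active means activation at 10 µM reaching about 35% in either raw or pattern-adjusted values (limit read from the data); inactive means the rest.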

Each compound was assayed against Atrial natriuretic peptide receptor 2 (Homo sapiens) (UniProt P20594) (assay: human GC-B receptor activators, primary screen, HEK293 GC-B cells, cGMP TR-FRET, EC30 CNP (AID 1920062)). Conditions: at 10 µM, stronger effect = higher value, 0% at EC30 CNP, 100% saturating CNP.
Chain of Atrial natriuretic peptide receptor 2 (Homo sapiens) (P20594 whole entry, looked up): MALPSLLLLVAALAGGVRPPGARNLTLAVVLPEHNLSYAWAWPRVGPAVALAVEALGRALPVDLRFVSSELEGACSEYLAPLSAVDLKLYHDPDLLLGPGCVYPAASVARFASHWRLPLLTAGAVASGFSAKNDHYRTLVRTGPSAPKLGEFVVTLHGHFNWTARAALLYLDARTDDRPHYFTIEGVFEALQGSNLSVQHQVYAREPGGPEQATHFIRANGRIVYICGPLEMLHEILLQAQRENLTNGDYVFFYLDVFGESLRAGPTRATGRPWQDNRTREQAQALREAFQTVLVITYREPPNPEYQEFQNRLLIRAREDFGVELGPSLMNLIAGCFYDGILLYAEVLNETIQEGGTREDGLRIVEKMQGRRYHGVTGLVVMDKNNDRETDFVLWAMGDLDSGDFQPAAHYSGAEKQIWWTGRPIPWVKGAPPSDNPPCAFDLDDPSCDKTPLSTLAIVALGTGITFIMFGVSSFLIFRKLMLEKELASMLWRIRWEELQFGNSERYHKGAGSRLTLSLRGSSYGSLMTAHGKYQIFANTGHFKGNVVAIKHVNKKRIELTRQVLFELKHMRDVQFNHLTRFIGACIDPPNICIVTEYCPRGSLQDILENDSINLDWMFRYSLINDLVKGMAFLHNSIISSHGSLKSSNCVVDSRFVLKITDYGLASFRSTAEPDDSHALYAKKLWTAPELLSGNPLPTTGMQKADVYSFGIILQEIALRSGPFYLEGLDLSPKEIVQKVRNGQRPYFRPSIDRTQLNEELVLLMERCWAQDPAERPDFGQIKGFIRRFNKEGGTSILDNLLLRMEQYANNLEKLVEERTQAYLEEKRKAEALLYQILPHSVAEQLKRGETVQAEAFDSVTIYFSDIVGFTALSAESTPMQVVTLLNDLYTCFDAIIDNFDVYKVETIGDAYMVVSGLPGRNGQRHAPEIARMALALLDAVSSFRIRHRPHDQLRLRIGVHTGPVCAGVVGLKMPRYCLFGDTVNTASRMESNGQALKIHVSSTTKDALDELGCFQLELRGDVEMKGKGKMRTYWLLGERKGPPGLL
For `CC1=NN(C(=O)Cc2ccc(C)cc2)C(O)(c2cccnc2)C1` (stereo not drawn), the activation was -0.71%.
`CC[C@]1(C(=O)OC)[C@H]2C(=O)N(C)C(=O)[C@H]2[C@H]2CN(C)C(=NCc3ccccc3)N21` gave an activation of -1.82%.
Work on `Cc1cnc(C)c(N2CCN(C(=O)C3CCC(=O)N(CCc4cccc(F)c4)C3)CC2)n1` (stereo not drawn) yielded an activation of 1.57%.
For `CCCCc1ccc(S(N)(=O)=O)cc1`, the activation was 1.33%.
For `O=C1CCC(=O)N(c2ccccc2)N1`, the activation was 0.63%.
In the case of `CC(=O)Nc1cc(-c2cccc(CO)c2)cn2c(-c3cccc(C(F)(F)F)c3)cnc12`, the activation is reported as 36.8% (active).
In the case of `O=C(COc1cccnc1[N+](=O)[O-])Nc1ccc(Cl)cc1F`, the activation is reported as -6.77%.
For `COc1ccccc1C(=O)C(O)c1ccccc1OC` (stereo not drawn), the activation was 4.06%.
`C[C@@H]1CN([C@@H](C)CO)C(=O)CCCn2nncc2CO[C@H]1CN(C)Cc1ccc(C(F)(F)F)cc1` showed an activation of -5.26%.
`O=C(NCc1cc(C(F)(F)F)cc(C(F)(F)F)c1)C1CC(c2cccc(F)c2)=NO1` (stereo not drawn) was tested, and the activation was 4.68%.
For `Cc1cc(C)c(C#N)c(SCc2ccc3c(c2)OCO3)n1`, the activation was 6.77%.
With `CCn1c(CNC(=O)c2ccccc2)nnc1SCC(=O)N1CCN(c2ccccc2)CC1` the activation was 1.17%.
`COc1ccc(C2c3ccc(O)cc3Oc3ncn(CCCO)c(=N)c32)cc1OC` (stereo not drawn) was tested, and the activation was 2.6%.
Work on `C/C(=N\N(C)C)c1ccc(OCCOc2ccc([N+](=O)[O-])cc2)cc1` yielded an activation of 4.4%.
In the case of `O=C(NCc1ccncc1)C1CCCN(S(=O)(=O)c2ccc(Br)cc2)C1` (stereo not drawn), the activation is reported as -0.66%.
With `c1coc(CCNc2ncnc3ccc(-c4ccc5c(c4)OCO5)cc23)c1` the activation was 50.1% (active).
`C/C(COc1ccccc1)=N\NC(=O)c1nnn(-c2nonc2N)c1-c1ccc(C)cc1` was tested, and the activation was -1.04%.
With `COc1ccc(C(CNC(=O)c2ccc(S(=O)(=O)Nc3ccccc3F)cc2)N(C)C)cc1` (stereo not drawn) the activation was -0.81%.
In the case of `COC(=O)Cc1c(-c2[nH]c3ccccc3c2CC(=O)OC)[nH]c2ccccc12`, the activation is reported as 36.5% (active).
`CCN(CC(=O)NCc1cccs1)S(=O)(=O)c1ccc(NC(C)=O)cc1` showed an activation of 5.26%.
For `COC(=O)CN(c1cccc(C(C)=O)c1)S(C)(=O)=O`, the activation was -0.3%.
`Cc1ccc(SCC(=O)NNC(=O)c2ccc(S(C)(=O)=O)cc2)cc1` gave an activation of 4.75%.
`O=S1(=O)c2c(cccc2N2CCCCC2)O[C@H](COCc2ccccc2)CN1C1CC1` was tested, and the activation was 2.03%.
Work on `Nc1nc(SC23CC4CC(CC(C4)C2)C3)ns1` yielded an activation of -0.97%.
In the case of `CC1(C)O[C@@H]2[C@H](O1)[C@@H](COS(=O)(=O)O)O[C@H]2n1ccc(=O)[nH]c1=O`, the activation is reported as 1.28%.
With `O=C(Cn1nnc(-c2ccc3c(c2)OCO3)n1)NCc1ccco1` the activation was -0.02%.
`CCc1nn(CCCC(=O)NC(C)c2ccccc2)c(=O)c2cc3occc3n12` (stereo not drawn) was tested, and the activation was -9.68%.
Work on `COc1ccc(CNC(=O)COC(=O)CCS(=O)(=O)c2ccc(C)cc2)cc1OC` yielded an activation of -7.76%.
With `COC(=O)c1ccc2nc(-c3ccc(OC)c(OC)c3)c(Cc3ccccc3)n2c1` the activation was 20.9%.
Compound `CC(=O)c1cccc(-n2nnnc2SCC(=O)NNC(=O)C2CCCCC2)c1` has an activation of 1.65%.
`CCN(CC(=O)NCCCN1CCOCC1)S(=O)(=O)c1cc(Cl)ccc1Cl` was tested, and the activation was -0.24%.
`O=C(NCCc1ccco1)c1nn(Cc2ccccc2)c(=O)c2ccccc12` was tested, and the activation was 49.5% (active).
With `COc1cc(C2C(N3C(=O)c4ccccc4C3=O)C(=O)N2c2ccc(C)c(C)c2)cc(OC)c1OC` (stereo not drawn) the activation was 3.45%.
`Cc1ccc(NC(=S)N2CCCC(c3ccccc3)=N2)cc1` showed an activation of -5.08%.
`COc1cccc(COC(=O)C2CCN(S(=O)(=O)c3cccs3)CC2)c1OC` gave an activation of 1.88%.
`CC(C)(C)c1ccc(CSc2nnc(-c3cccs3)o2)cc1` was tested, and the activation was 3.23%.
`Cc1ccc(/C=C(\C#N)C(=O)Nc2cccc3ncccc23)o1` gave an activation of -4.94%.
`CS(=O)(=O)N(CC(=O)Nc1ccc(F)cc1)C1CCCCC1` was tested, and the activation was 0.74%.
With `CCCCCN(C(=O)NC(=O)Nc1ccccc1OC)S(C)(=O)=O` the activation was 0.44%.
In the case of `C=CCN(Cc1ccc2c(c1)OCO2)C(C#CC1CC1)C(C)(C)C` (stereo not drawn), the activation is reported as -14.9%.
With `COc1ccc(C(=O)OC(C)C(=O)NC2CCCC2)cc1S(=O)(=O)N1CCOCC1` (stereo not drawn) the activation was -5.5%.
Compound `CC1CCCCN1S(=O)(=O)CCNC(=O)c1ccccc1` (stereo not drawn) has an activation of -2.73%.
Compound `CC1(c2ccc(Cl)cc2Cl)NC(=O)N(CC(=O)Nc2cccnc2Cl)C1=O` (stereo not drawn) has an activation of 3.74%.
In the case of `CCCCNC(=O)c1nc(C2CCN(S(=O)(=O)c3ccc(F)c(F)c3)CC2)oc1-c1cccc(C(F)(F)F)c1`, the activation is reported as 1.59%.
`CN(Cc1cccnc1)C(=O)c1cc(COc2ccc3ncccc3c2)on1` gave an activation of 0.47%.
Work on `COc1ccccc1C(=O)CSc1nnc(-c2ccccn2)n1-c1ccccc1` yielded an activation of -3.37%.
`CCc1nc2c(OCc3ccccc3)cccn2c1N(C)C(=O)c1ccco1` showed an activation of 3.48%.
`CS(=O)(=O)N(CC(=O)N1CCN(c2cccc(Cl)c2)CC1)c1ccccc1` gave an activation of -0.13%.
`CCN(C(=O)COC(=O)c1ccc(COc2ccc3c(C)cc(=O)oc3c2)cc1)C1CCS(=O)(=O)C1` (stereo not drawn) showed an activation of -1.49%.
`CCNC(=O)C1(C)CCN(C(=O)c2ccccc2)C1` (stereo not drawn) was tested, and the activation was 1.62%.
`C=CCN(CC=C)C(=O)COC(=O)c1n[nH]c2ccccc12` gave an activation of -3.45%.
`COC(=O)[C@]1(Cc2ccccc2)N[C@H](CN(C)S(=O)(=O)c2ccc(F)cc2)[C@@H]2C(=O)N(Cc3ccccc3)C(=O)[C@@H]21` was tested, and the activation was -3.49%.
With `O=C(CCCN1C(=O)C2C3C=CC(C3)C2C1=O)N1CCN(c2ccccc2)CC1` (stereo not drawn) the activation was 6.38%.
`CC(C)OC(=O)c1sc2nc3c(cc2c1N)C(=O)CCC3` was tested, and the activation was 16.4%.
In the case of `O=C1CSC(c2cccc(F)c2)N1c1ccc(O)cc1` (stereo not drawn), the activation is reported as 2.71%.
For `Cn1c(CC2Sc3ccccc3NC2=O)nnc1SCC(=O)c1ccc(Cl)cc1` (stereo not drawn), the activation was -0.22%.
In the case of `O=C(NNC(=S)Nc1ccc(F)cc1)[C@H]1C[C@@H]1c1ccccc1`, the activation is reported as 2.74%.
`CC(=O)NC(Cc1ccc(F)cc1)C(=O)O` (stereo not drawn) gave an activation of 7.58%.
Work on `COc1cccc2cc(C(C)N(CCCN3CCOCC3)C(=O)Nc3ccc(Cl)cc3)oc12` (stereo not drawn) yielded an activation of 2.29%.
For `c1ccc(CSc2ncnc3c2sc2nc(N4CCOCC4)c4c(c23)CCCC4)cc1`, the activation was -0.49%.
For `O=C(CCCCCN1C(=O)C2C3C=CC(C3)C2C1=O)Nc1ccccn1` (stereo not drawn), the activation was 9.16%.
Work on `Cn1c(=O)c2c(SCC(=O)NCC3CCCO3)nc(CC(C)(C)C)nc2n(C)c1=O` (stereo not drawn) yielded an activation of 4.44%.
Compound `COC(=O)[C@@H]1C[C@@]2(O)[C@H](O)[C@H](O)[C@H](O)C[C@H]2N1Cc1ccc(C)s1` has an activation of 6.96%.
`COc1cccc(CNCCc2c[nH]c3ccccc23)c1OCc1ccccc1F` gave an activation of -11.1%.
In the case of `Cc1ccc(C(=O)COC(=O)CCCC(=O)NC2CCCCC2)cc1[N+](=O)[O-]`, the activation is reported as -3.79%.
`C[C@H]1NS(=O)(=O)c2cc(Cl)ccc2O[C@@H]1c1ccccc1` was tested, and the activation was 1.13%.
`COc1ccc(S(=O)(=O)N2CCN(C)CC2)c(C)c1` showed an activation of -1.64%.
`CCCCN(C)CCNC(=O)C1CCCN(S(=O)(=O)c2cccc3nsnc23)C1` (stereo not drawn) was tested, and the activation was 4.51%.
For `CC(C)[C@H](NC(=O)c1ccc(F)cc1)C(=O)OCC(=O)NC(=O)c1cccn1C`, the activation was -6.93%.
Compound `C/C=C/c1ccc(OCCOc2ccc(C=O)cc2OC)c(OC)c1` has an activation of -3.69%.
In the case of `CCn1c(/C=C/Nc2ccccc2)[n+](CC)c2ccc(C(=O)OCC(F)(F)F)cc21`, the activation is reported as -2.59%.
In the case of `CCOC(=O)Cc1c(C)nc2c(C#N)c(C)nn2c1C`, the activation is reported as 6.49%.
`CC(NCc1nc2ccccc2n1C)C12CC3CC(CC(C3)C1)C2` (stereo not drawn) gave an activation of -3.22%.
In the case of `COc1cc(/C=C2/C(=O)ON=C2C)ccc1OCc1cccc(F)c1`, the activation is reported as 38.1% (active).
`O=C(Nc1nccs1)C1CCN(S(=O)(=O)c2ccc(Cl)c(C(F)(F)F)c2)CC1` showed an activation of -2.77%.
In the case of `COC(=O)c1ccc2ccccc2c1OC1OC(CO)C(O)C(O)C1NC(C)=O` (stereo not drawn), the activation is reported as 1.14%.
`CCCc1nc2ccccc2c(C(=O)OCc2nnc(-c3cc(OC)c(OC)c(OC)c3)o2)c1CC` showed an activation of 27.3%.
With `Cn1c(=O)c2c(nc(N/N=C/c3cccs3)n2Cc2ccc(Br)cc2)n(C)c1=O` the activation was 23.1%.
Compound `CC1(C)OC(=O)C2=C(C[C@@H](C3CC3)O[C@H]2CCc2cccc(Cl)c2)O1` has an activation of 3.35%.
`CCN(Cc1ccccc1)C(=O)CCS(=O)(=O)c1ccc2c(c1)oc(=O)n2C` was tested, and the activation was 4.57%.
`Cc1nc(CNc2ncnc3ccc(-c4ccc5c(c4)OCO5)cc23)cs1` was tested, and the activation was 3.38%.
For `CC(=O)C1(C(=O)Nc2nccs2)CC(c2ccccc2C(F)(F)F)=NO1` (stereo not drawn), the activation was 1.69%.
`CCc1ccccc1S(=O)(=O)Cc1ccc(C(=O)NCCc2ccccc2)o1` was tested, and the activation was 2.27%.
With `COc1cc(/C=C2/C(=O)ON=C2C)ccc1OCc1ccccc1F` the activation was 37.2% (active).
`O=S(=O)(Cc1nnnn1-c1ccccc1)c1ccccc1` showed an activation of 3.43%.
With `CCCN=C1NC(=O)C(CC(=O)NCCc2ccc(OC)c(OC)c2)S1` (stereo not drawn) the activation was -2.43%.
For `C=CCn1nc(C(=O)OCC)cc1-c1sc(NC(=O)c2ccccc2)nc1C`, the activation was 3.57%.
`Cc1cc(Cl)ccc1OCc1nc(-c2ccncc2)no1` showed an activation of -5.32%.
